This is a sample that favours compounds with a hit; in the whole collection about 12% have one here.
Pf growth 48h = Primary qHTS for delayed death inhibitors of the malarial parasite plastid, 48 hour incubation; P. falciparum luciferase growth in erythrocytes, 48 h; Potency, µM (top dose mostly 28.7 µM), for inactives: top-dose activity change, negative = inhibition, usual class: inhibitors; actives 5.9% (n = 310,000); note: % is set by controls: 0 for no effect and ±100 for the full control effect
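A one-generation exposure of luciferase-tagged malaria parasites in RPMI 1640/Albumax erythrocyte culture, 37 C and 5% CO2. Inhibition is inferred from decreased luminescence after adding detection reagent.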
Pf growth 96h = Primary qHTS for delayed death inhibitors of the malarial parasite plastid, 96 hour incubation | Potency, µM (doses to about 28.7 µM), without a hit: top-dose activity change, negative = inhibition, hits mostly inhibitors | P. falciparum luciferase reporter growth, 96 h | AID 504834, 2011 | actives 6.9% (n = 320,000); note: % is set by controls: 0 for no effect and ±100 for the full control effect
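Two parasite generations (96 h, 37 C, 5% CO2) of compound exposure in infected erythrocytes (0.05% parasitemia, 2% hematocrit). Luciferase-reporter P. falciparum; decreased luminescence indicates inhibited growth, aimed at apicoplast-acting delayed death.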
Sm TGR block = qHTS Assay for the Inhibitors of Schistosoma Mansoni Peroxiredoxins; AID 485364, 2010; purified TGR, DTNB reduction, TNB absorbance 405 nm; Schistosoma mansoni thioredoxin glutathione reductase (TGR), Q962Y6; Potency, µM (doses to about 114 µM), for the others: at the highest dose activity change, negative = inhibition, actives largely listed as inhibitors; actives 3% (n = 360,000); note: % is set by controls: 0 for no effect and ±100 for the full control effect; nearly all actives have a fitted effect of over 60% in size
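First, TGR (20 nM dispensed) and NADPH were mixed with compound. Second, a 15 min room-temperature incubation followed. Third, further NADPH and then DTNB were added to start the reaction. Finally, TNB absorbance was monitored kinetically.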
SARS PLpro yeast = qHTS of Yeast-based Assay for SARS-CoV PLP | S. cerevisiae expressing SARS-CoV PLpro, growth rescue | Potency, µM (titrated, usually from 32.9 µM), for inactives: top-dose activity, positive = growth rescue, hits mostly activators | actives 0.19% (n = 330,000) | AID 485353, 2010; calls by dose curve; note: 0% is about no effect; nearly all actives have a fitted effect of over 55% in size
* = called active by the depositor; u = inconclusive; x = no result given; [ ] = remark or other dose. Unless noted, calls come from the whole dose curve; as a rule, active = well fitted curve in the direction sought with a large enough effect; inconclusive = small, poorly fitted or top-dose-only effect, or another doubt; inactive = no such curve, though single readings can be large; an effect the other way counts as inactive or inconclusive. Potency is the fitted concentration of half-maximal effect.

SMILES	Pf growth 48h	Pf growth 96h	Sm TGR block	SARS PLpro yeast
Cc1ccc(N(CC(=O)Nc2ccc(F)cc2F)S(=O)(=O)c2cccs2)cc1	x	x	-2%	x
COc1ccc(-c2cnnc(N/N=C/c3c(C)nn(-c4ccccc4)c3Cl)n2)cc1	-25%	u	-3%	11%
Cc1cc(C)n(CC(=O)Nc2ccc3c(c2)OCO3)c(=O)c1C#N	17%	-4%	1%	0%
CC(=O)N1CCN(C2=NC(=O)/C(=C\c3cccs3)S2)CC1	-23%	-16%	-6%	0%
COC(=O)[C@H](CC(C)C)NS(=O)(=O)c1ccccc1	-17%	u	2%	4%
CN(C)S(=O)(=O)c1ccc(N2CCCC2)c(C(=O)OCC(=O)N2CCN(c3ccccc3)CC2)c1	15µM*	13%	-17%	x
CCOc1ccc(N2C(=O)CC(NCCNc3ccc([N+](=O)[O-])cn3)C2=O)cc1 (centres undefined)	3%	0.83µM*	7.1µM*	-5%
CCc1ccccc1S(=O)(=O)Cc1ccc(C(=O)N2CCN(c3ccccn3)CC2)o1	x	9.3µM*	u	2%
CN(Cc1ccccc1)C(=O)Cn1c(=O)c2cccn2c2cccnc21	0%	u	-7%	6%
S=c1[nH]nc(-c2ccncc2)n1Cc1ccco1	15%	25%	-32%	-11%
Cc1noc(C)c1C(=O)Nc1ccc(-c2nnc3n2CCCCC3)cc1	-13%	-21%	-1%	1%
COc1ccc(C(=O)NC(C)c2nnc(SCc3ccc(Cl)c(Cl)c3)n2C)cc1 (centres undefined)	u	12µM*	-2%	-5%
O=C(CSc1nnc(C2CC2)n1-c1ccccc1)N1CCNC1=O	36%	18%	u	-2%[6.58 µM]
Cc1c(NC(=O)c2cccc3c(Cl)cccc23)cccc1-c1nc2ccccc2o1	x	x	7%	x
CC(=O)c1cccc(Nc2ncnc3c2cnn3-c2cccc(Cl)c2)c1	x	x	2%	x
O=C(N/N=C/c1cc(Cl)ccc1O)c1cccnc1	3.3µM*	u	-2%	11%
Cc1cc2ccccn2c1C(C[N+](=O)[O-])c1ccc(N(C)C)cc1 (centres undefined)	u	u	u	0%
O=C(Nc1ccncc1)c1cc(S(=O)(=O)N2CCCC2)ccc1Cl	x	x	x	2%
CCOc1ccc(NC(=O)CN2CCN(CC(=O)c3ccc(OC)c(OC)c3)CC2)cc1	-14%	57%	32µM*	-4%
COc1ccccc1N1CCN(C(=O)c2ccc(CS(=O)(=O)c3ccccc3OC)o2)CC1	u	9.3µM*	28µM*	5%
CCOc1ccc(NC(=O)Nc2nc(SCC)ns2)cc1	0%	4.1µM*	6%	1%
CC1CCN(S(=O)(=O)c2ccc3c(ccn3CC(=O)NCc3ccc(N(C)C)cc3)c2)CC1	x	x	2%	x
COc1ccc(CN2CCCC(CO)(Cc3ccc(F)cc3F)C2)cc1 (centres undefined)	-17%	10µM*	0%	11%
CN1C[C@@H]2[C@@H]3C(=O)N(Cc4ccccc4)C(=O)[C@@H]3[C@](C)(C1=O)N2C(=O)c1ccc(Cl)cc1	x	x	x	0%
O=C(COC(=O)C1=NN(c2ccccc2)C(=O)CC1)NCc1ccccc1Cl	-13%	23%	1%	6%
SMILES	Pf growth 48h	Pf growth 96h	Sm TGR block	SARS PLpro yeast
CCn1cc(S(=O)(=O)c2ccccc2)c(=O)c2cc(F)c(N3CCN(c4ccccc4)CC3)cc21	x	x	-5%	x
C[C@@H](N)C(=O)NC[C@H]1O[C@@H](n2cnc3c(N)ncnc32)[C@H](O)[C@@H]1O	x	x	x	-11%
Cc1c(Cl)cccc1Nc1nc(N)nc(CN2CCc3ccccc3C2)n1	9.3µM*	x	15%	-10%
CCC(=O)N(Cc1c(C)nn(-c2ccccc2)c1Cl)c1ccc(Cl)cc1	10µM*	3%	4%	u
COc1ccc(NC(=O)c2c(-c3ccccc3)c(-c3ccccc3)nn(C)c2=O)c(OC)c1	x	x	-3%	x
CCCOc1ccc(N2C(=O)CC(SC(=N)N3N=C(c4ccccc4)CC3c3ccccc3)C2=O)cc1 (centres undefined)	2.3µM*	-22%	-2%	3%
Cc1ccc(C)c(N2CCN(C(=O)c3ccc4nc(-c5ccco5)c(-c5ccco5)nc4c3)CC2)c1	u	-17%	6.3µM*	3%
C=C(C)CN(CC)C(=O)c1ccc(OC2CCN(S(=O)(=O)N(C)C)CC2)cc1	0%	4.1µM*	-13%	0%
CC(=O)OC1C(OC(C)=O)N(C(C)=O)C(=O)N1C(C)=O (centres undefined)	-4%	9.3µM*	-11%	2%
Cc1cccc(C)c1N(CC(O)Cn1c2ccccc2c2ccccc21)S(C)(=O)=O (centres undefined)	u	x	-30%	-13%
CCc1ccc(-n2c(=O)c3c4c(sc3n(CC(=O)NCCCOC)c2=O)CCCC4)cc1	x	x	1%	x
COC(=O)C1=C(c2ccc(F)cc2OCc2ccccc2)C[C@@H]2CC[C@H]1N2C(=O)NCC1CC1	10µM*	u	1%	1%
Cc1cc(/C=C2\NC(=O)NC2=O)c(C)n1-c1ccc(N2CCOCC2)cc1	u	u	u	-1%
COc1cc(CNCCc2ccc(S(N)(=O)=O)cc2)ccc1OCC(=O)NC1CCCCC1	u	u	2%	-2%
O=C(CN1CCC(n2nnc3cc(F)ccc32)CC1)Nc1ccccc1N1CCOCC1	1.7µM*	-17%	1%	0%
CN(C)c1cc(-c2ccc(Cl)c(Cl)c2)oc(=O)c1Cl	4%	63%	40µM*	-1%
O=C(CN1CCC(n2nnc3cc(F)ccc32)CC1)N1CCc2ccccc2C1	8.3µM*	5%	0%	-1%
CCn1nc(C)c(/C=C2\CCCC3=C2OC(N)=C(C#N)C3c2c(C)nn(CC)c2C)c1C (centres undefined)	10µM*	33%	0%	1%
Cc1csc(NC(=O)CSc2nc3ccccc3c(=O)[nH]2)n1	4%	-5%	-7%	4%
c1ccc(Nc2cccc(Nc3ccccc3)n2)cc1	x	-55%	2.8µM*	-34%
COc1ccc(-c2ccc(CCC(=O)O)n2Cc2ccco2)cc1	14%	5%	25µM*	-1%
COc1ccc(NC(=O)c2ccc(C)cc2Cl)c([N+](=O)[O-])c1	102%	3.7µM*	8%	u
COc1cccc2oc3cc(C#Cc4ccccn4)ccc3c(=O)c12	-6%	u	7.9µM*	-13%
CCOC(=O)c1ccc(NC(=O)CSc2nnc(CNC(=O)c3ccc(OC)cc3)n2CC)cc1	x	x	-3%	x
COc1ccc(C(=O)Nc2ccc3c(c2)C(=O)N(C)C3=O)cc1OC	0%	-1%	13%	8%
Cc1[nH]c2ccccc2c1C1N2CC3(C)CN1CC(C)(C2)C3=O (centres undefined)	x	x	10%	x
